What all share (details): mESC; 2uM; 72 h treatment, harvest day 5
Compound in one experiment: CO[C@H]1/C=C/O[C@@]2(C)Oc3c(C)c(O)c4c(O)c(c(/C=N/N5CCN(C6CCCC6)CC5)c(O)c4c3C2=O)NC(=O)/C(C)=C\C=C\[C@H](C)[C@H](O)[C@@H](C)[C@@H](O)[C@@H](C)[C@H](OC(C)=O)[C@@H]1C [Rifapentine]
Put plainly: fraction of microhomology deletions among edited reads; higher = more MH deletions.

Compound in experiment [1]: COc1ccccc1-c1cc(Nc2cccc(CS(N)(=O)=O)c2)ncn1
Described as above.

Compound in experiment [2]: C[C@@H]1CN(CC(=O)Nc2ccc3c(c2)Cc2cccc(-c4cc(=O)cc(N5CCOCC5)o4)c2S3)C[C@H](C)O1
The experiment is described as above.

Compound in experiment [3]: Cc1cc(C)nc(SCC(=O)Nc2ncc(Cc3cccc4ccccc34)s2)n1
Described as above.

Compound in experiment [4]: Cc1cccc(CC(=O)N2CCc3c2ccc(-c2cn(C)c4ncnc(N)c24)c3F)n1
The experiment is described as above.

Compound in experiment [5]: NC(=O)c1ccc2nc(-c3ccc(Oc4ccc(Cl)cc4)cc3)[nH]c2c1 [Chk 2 inhibitor II (BML-277)]
The experiment is described as above.

Compound in a further experiment: Nc1cc(F)ccc1NC(=O)c1ccc(CNC(=O)/C=C/c2cccnc2)cc1 [Tucidinostat (Chidamide)]
The description is as above.

Compound in another experiment: Nc1nc2[nH]cc(CCc3ccc(C(=O)N[C@@H](CCC(=O)O)C(=O)O)cc3)c2c(=O)[nH]1 [Pemetrexed]
The experiment is described as above.

Compound in experiment [6]: Nc1ncnc2c1c(-c1cnc3[nH]ccc3c1)nn2C1CCCC1
Described as above.

Compound in experiment [7]: O=C(c1cccc(Cl)c1F)N1CCN(Cc2cccc(Nc3nccs3)n2)CC1
The experiment is described as above.

Compound in a further experiment: O=C1Cc2c([nH]c3ccc(Br)cc23)-c2ccccc2N1 [Kenpaullone]
Described as above.

Compound in a further experiment: O=c1c(-c2ccc(O)cc2)coc2cc(O)cc(O)c12 [Genistein]
The experiment is described as above.

Compound in experiment [8]: O=c1cc(N2CCOCC2)oc2c(-c3ccc4c(c3)OCCO4)csc12
Described as above.

Compound in a further experiment: S=c1[nH]cnc2nc[nH]c12 [Mercaptopurine (6-MP)]
The experiment is described as above.

Compound in experiment [9]: S=c1nc[nH]c2nc[nH]c12 [6-Mercaptopurine (6-MP) Monohydrate]
Described as above.

Compound in experiment [10]: CC(=O)O/N=C1\C(=O)N(Cc2cc(Cl)ccc2Cl)c2ccc(Cl)cc21
Put plainly: fraction of 1-bp insertions among edited reads; higher = more 1-bp insertion outcomes.

Compound in experiment [11]: CC(C)(C#N)c1ccc(N2C(=O)OCc3cnc4ccc(-c5cnc6ccccc6c5)cc4c32)cc1
The description is as above.

Compound in experiment [12]: CCCCOc1c(C(=O)c2c(F)cc(C)cc2F)c[nH]c2nncc1-2
Described as above.

Compound in experiment [13]: CCN1CCN(CC(=O)Nc2ccc(-c3cccc4c(=O)cc(N5CCOCC5)oc34)c3sc4ccccc4c23)CC1
Described as above.

Compound in experiment [14]: CCc1c2c(nc3ccc(OC(=O)N4CCC(N5CCCCC5)CC4)cc13)-c1cc3c(c(=O)n1C2)COC(=O)[C@]3(O)CC [Irinotecan HCl Trihydrate]
The experiment is described as above.

As to “39.0 (DMSO control at this site: 1-bp insertion 0.328, MH deletion 0.371, edited 0.204) CTGCACAGTCACTTAGGATAGGAGAAGATGATGTATAGGGTTTAGTGGGAGATGTTGCAAG”, the “fraction of microhomology deletions among edited reads” value was 0.414 with Rifapentine; 0.303 in experiment [1]; 0.105 in [2]; 0.361 in experiment [3]; 0.372 in experiment [4]; 0.372 in experiment [5]. Moreover, the “fraction of microhomology deletions among edited reads” value with Tucidinostat (Chidamide) came out at 0.287; with Pemetrexed, 0.407; in [6], 0.286; in experiment [7] it was 0.32; with Kenpaullone, 0.264; in the experiment with Genistein it was 0.404. Further, the “fraction of microhomology deletions among edited reads” value worked out at 0.406 in [8], 0.356 with Mercaptopurine (6-MP) and 0.371 in experiment [9]. Besides, the “fraction of 1-bp insertions among edited reads” value is 0.334 in experiment [10]; 0.385 in experiment [11]; 0.418 in experiment [12]; 0.163 in experiment [13]; 0.423 in experiment [14].
As to “27.0 CCAGAATTAGAACATATCATCTGGACCCTTTTCCATCTGGACCCTTTTCCAGCACACCCTG”, the “fraction of microhomology deletions among edited reads” value was determined as 0.214 in the experiment with Rifapentine; 0.156 in experiment [1]; 0.104 in [3]; 0.174 in the experiment with Tucidinostat (Chidamide); 0.105 in [6]; 0.0808 with Kenpaullone. In addition, the “fraction of microhomology deletions among edited reads” value with Genistein was found to be 0.0896; in [8], 0.137; in the experiment with Mercaptopurine (6-MP) it was 0.197; in experiment [9] it was 0.147. Besides, the “fraction of 1-bp insertions among edited reads” value came to 0.107 in experiment [10], 0.141 in [11], 0.138 in experiment [12] and 0.178 in [14].
For the target “4.0 (DMSO control at this site: 1-bp insertion 0.146, MH deletion 0.523, edited 0.125) ACGCCTTAGTGCACGAGTGACGGGATAATGTGGTCTCAGGTAATTGATAGGCTTCCAACTT”, the “fraction of microhomology deletions among edited reads” value worked out at 0.592 with Rifapentine; 0.535 in [1]; 0.319 in experiment [2]; 0.545 in experiment [3]; 0.492 in experiment [4]; 0.575 in [5]. The “fraction of microhomology deletions among edited reads” value in the experiment with Tucidinostat (Chidamide) worked out at 0.482; with Pemetrexed it was 0.504; in experiment [6], 0.501; in experiment [7] it was 0.475; in the experiment with Kenpaullone, 0.475; with Genistein it was 0.553. The “fraction of microhomology deletions among edited reads” value in experiment [8] came to 0.586; in the experiment with Mercaptopurine (6-MP), 0.478; in experiment [9], 0.463. Further, the “fraction of 1-bp insertions among edited reads” value in experiment [10] worked out at 0.121; in experiment [11] it was 0.127; in experiment [12] it was 0.152; in [13], 0.0339; in experiment [14], 0.116.
Consider “22.0 (DMSO control at this site: 1-bp insertion 0.573, MH deletion 0.229, edited 0.045) CTGATGGTTGAAGGATTTAGCCGGGGTCCTAGACGCCGGGGTCCTAGACGAAAGGGCCACG”, for which the “fraction of microhomology deletions among edited reads” value with Rifapentine was 0.142; in [1] it was 0.163; in [2] it was 0.0591; in experiment [3], 0.188; in experiment [4], 0.0873; in experiment [5], 0.201. In addition, the “fraction of microhomology deletions among edited reads” value with Tucidinostat (Chidamide) worked out at 0.209; with Pemetrexed, 0.267; in [7], 0.0524; with Kenpaullone, 0.116; in the experiment with Genistein, 0.139; in experiment [8] it was 0.146. The figures for the “fraction of microhomology deletions among edited reads” value (with Mercaptopurine (6-MP); in experiment [9]) were 0.107 and 0.155, respectively. For the same target, the “fraction of 1-bp insertions among edited reads” value in experiment [10] is 0.62; in experiment [11], 0.564; in experiment [12] it was 0.613; in experiment [13] it was 0.302; in [14], 0.604.
On to “35.0 (DMSO control at this site: 1-bp insertion 0.01, MH deletion 0.72, edited 0.098) CCACTTTTAGAGAGGGTGAAAATCATCAGTTATCATCAGGGCAACAAATTGCTTTCTCCTA”, for which the “fraction of microhomology deletions among edited reads” value in the experiment with Rifapentine stood at 0.776; in experiment [1] it was 0.724; in experiment [2] it was 0.562; in experiment [3], 0.732; in experiment [4] it was 0.695; in [5], 0.722. Also, the “fraction of microhomology deletions among edited reads” value was found to be 0.687 with Tucidinostat (Chidamide); 0.794 with Pemetrexed; 0.699 in experiment [6]; 0.679 in experiment [7]; 0.683 with Kenpaullone; 0.77 with Genistein. For the same target, the “fraction of microhomology deletions among edited reads” value in [8] worked out at 0.809; with Mercaptopurine (6-MP), 0.684; in [9], 0.657. Besides, the “fraction of 1-bp insertions among edited reads” value in [10] was determined as 0.0261; in experiment [11] it was 0.0309; in experiment [12], 0.00887; in experiment [13] it was 0.0214; in experiment [14] it was 0.0184.
